{"source": "the supplement of paper PMC8728848", "experiment_in_all_cases": "glycan array binding signal (z-score within array); higher = stronger binding", "conditions_in_all_cases": "glycan notation: IUPAC condensed, linker removed", "key": {"Gal3S(b1-3)GlcNAc": {"target": "Gal3S(b1-3)GlcNAc", "how_it_was_run": "(§1)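 From the Consortium for Functional Glycomics database, 3228 arrays were curated, keeping only those whose protein sequence was available. Binding is given as a within-array Z-score averaged across arrays sharing a protein sequence and across linkers. Negative Z-scores can be read as non-binding.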"}, "Gal3S(b1-4)Glc6S": {"target": "Gal3S(b1-4)Glc6S", "how_it_was_run": "as §1"}, "[1]": {"target": "Gal3S(b1-4)[Fuc(a1-3)]Glc6S", "how_it_was_run": "as §1"}, "[2]": {"target": "Gal3S(b1-4)[Fuc(a1-3)]GlcNAc6S", "how_it_was_run": "as §1"}, "Gal4S6S(b1-4)GlcNAc": {"target": "Gal4S6S(b1-4)GlcNAc", "how_it_was_run": "as §1"}, "Gal6S(b1-4)GlcNAc": {"target": "Gal6S(b1-4)GlcNAc", "how_it_was_run": "as §1"}, "[3]": {"target": "GalNAc(b1-3)Gal(a1-4)Gal(b1-4)GlcNAc", "how_it_was_run": "as §1"}, "[4]": {"target": "GalNAc(b1-3)Gal(a1-6)Gal(b1-4)Glc", "how_it_was_run": "as §1"}, "GalNAc(b1-4)GlcNAc": {"target": "GalNAc(b1-4)GlcNAc", "how_it_was_run": "as §1"}, "[5]": {"target": "GlcNAc(a1-4)Gal(b1-4)GlcNAc", "how_it_was_run": "as §1"}, "[6]": {"target": "GlcNAc(a1-4)Gal(b1-4)GlcNAc(b1-3)Gal(b1-4)[Fuc(a1-3)]GlcNAc(b1-3)Gal(b1-4)[Fuc(a1-3)]GlcNAc", "how_it_was_run": "as §1"}, "[7]": {"target": "GlcNAc(b1-3)Gal(b1-4)GlcNAc(b1-2)Man(a1-3)[GlcNAc(b1-3)Gal(b1-4)GlcNAc(b1-2)Man(a1-6)]Man(b1-4)GlcNAc(b1-4)[Fuc(a1-6)]GlcNAc", "how_it_was_run": "as §1"}, "Kdn(a2-3)Gal(b1-4)Glc": {"target": "Kdn(a2-3)Gal(b1-4)Glc", "how_it_was_run": "as §1"}, "[8]": {"target": "Neu5Ac(a2-3)Gal(b1-3)GlcNAc(b1-3)Gal(b1-4)GlcNAc", "how_it_was_run": "as §1"}, "[9]": {"target": "Neu5Ac(a2-3)Gal(b1-3)GlcNAc(b1-6)GalNAc", "how_it_was_run": "as §1"}, "[10]": {"target": "Neu5Ac(a2-3)Gal(b1-4)GlcNAc(b1-2)Man(a1-3)[Neu5Ac(a2-6)Gal(b1-4)GlcNAc(b1-2)Man(a1-6)]Man(b1-4)GlcNAc(b1-4)GlcNAc", "how_it_was_run": "as §1"}, "[11]": {"target": "Neu5Ac(a2-3)Gal(b1-4)GlcNAc(b1-2)[Neu5Ac(a2-3)Gal(b1-4)GlcNAc(b1-6)]Man(a1-6)[Neu5Ac(a2-3)Gal(b1-4)GlcNAc(b1-2)Man(a1-3)][GlcNAc(b1-4)]Man(b1-4)GlcNAc(b1-4)GlcNAc", "how_it_was_run": "as §1"}, "[12]": {"target": "Neu5Ac(a2-3)Gal(b1-4)GlcNAc(b1-3)Gal", "how_it_was_run": "as §1"}, "[13]": {"target": "Neu5Ac(a2-3)Gal(b1-4)GlcNAc(b1-3)Gal(b1-4)GlcNAc(b1-3)Gal(b1-4)GlcNAc(b1-2)Man(a1-3)[Neu5Ac(a2-3)Gal(b1-4)GlcNAc(b1-3)Gal(b1-4)GlcNAc(b1-3)Gal(b1-4)GlcNAc(b1-2)Man(a1-6)]GalNAc", "how_it_was_run": "as §1"}, "[14]": {"target": "Neu5Ac(a2-3)Gal(b1-4)GlcNAc(b1-3)[Neu5Ac(a2-3)Gal(b1-4)GlcNAc(b1-6)]GalNAc", "how_it_was_run": "as §1"}, "[15]": {"target": "Neu5Ac(a2-3)Gal(b1-4)GlcNAc(b1-6)[Gal(b1-3)]GalNAc", "how_it_was_run": "as §1"}, "[16]": {"target": "Neu5Ac(a2-6)Gal(b1-3)GlcNAc(b1-3)[Gal(b1-4)GlcNAc(b1-6)]Gal(b1-4)Glc", "how_it_was_run": "as §1"}, "[17]": {"target": "Neu5Ac(a2-6)Gal(b1-4)GlcNAc(b1-2)Man(a1-3)[Gal(b1-4)GlcNAc(b1-2)Man(a1-6)]Man(b1-4)GlcNAc(b1-4)GlcNAc", "how_it_was_run": "as §1"}, "[18]": {"target": "Neu5Ac(a2-6)Gal(b1-4)GlcNAc(b1-6)[Gal(b1-3)GlcNAc(b1-3)]Gal(b1-4)Glc", "how_it_was_run": "as §1"}, "[19]": {"target": "Neu5Ac(a2-6)GlcNAc(b1-4)GlcNAc(b1-4)GlcNAc", "how_it_was_run": "as §1"}}, "note": "Shown is part of a subset that was picked to be rich in the strongest signals."}
{"binder": "FimA-N1 (Actinomyces oris) (protein) MHHHHHHSSGVDLGTENLYFQSNATETPNYGNIKTDATGSLVIHKHLTGGGKDIGTPTGTAQNADDKGPAVEGVVFTAYPITDINLKDPAGWDTISNLSRTGVPDSACANPAAPTLGAHQFGTPKVSPATTKEGLATITEMPVQAYLVCETTTPGDIVQKAKPFVVTIPHPNTAAGADGQWIYDVNVYPKNEAIDVDKTIQAQK", "values": [{"measurement": "glycan array binding signal (z-score)", "setting": "Gal3S(b1-3)GlcNAc", "result": -0.055}, {"measurement": "glycan array binding signal (z-score)", "setting": "Gal3S(b1-4)Glc6S", "result": 3.06}, {"measurement": "glycan array binding signal (z-score)", "setting": "[1]", "result": 1.9}, {"measurement": "glycan array binding signal (z-score)", "setting": "[2]", "result": 7.57}, {"measurement": "glycan array binding signal (z-score)", "setting": "Gal4S6S(b1-4)GlcNAc", "result": 0.072}, {"measurement": "glycan array binding signal (z-score)", "setting": "Gal6S(b1-4)GlcNAc", "result": 0.396}, {"measurement": "glycan array binding signal (z-score)", "setting": "[3]", "result": 0.521}, {"measurement": "glycan array binding signal (z-score)", "setting": "[4]", "result": -0.352}, {"measurement": "glycan array binding signal (z-score)", "setting": "GalNAc(b1-4)GlcNAc", "result": -0.187}, {"measurement": "glycan array binding signal (z-score)", "setting": "[5]", "result": -0.509}, {"measurement": "glycan array binding signal (z-score)", "setting": "[6]", "result": 0.476}, {"measurement": "glycan array binding signal (z-score)", "setting": "[7]", "result": -0.002}, {"measurement": "glycan array binding signal (z-score)", "setting": "Kdn(a2-3)Gal(b1-4)Glc", "result": 0.117}, {"measurement": "glycan array binding signal (z-score)", "setting": "[8]", "result": -0.463}, {"measurement": "glycan array binding signal (z-score)", "setting": "[9]", "result": 0.079}, {"measurement": "glycan array binding signal (z-score)", "setting": "[10]", "result": -0.244}, {"measurement": "glycan array binding signal (z-score)", "setting": "[11]", "result": -0.572}, {"measurement": "glycan array binding signal (z-score)", "setting": "[12]", "result": -0.466}, {"measurement": "glycan array binding signal (z-score)", "setting": "[13]", "result": 2.52}, {"measurement": "glycan array binding signal (z-score)", "setting": "[14]", "result": -0.03}, {"measurement": "glycan array binding signal (z-score)", "setting": "[15]", "result": -0.173}, {"measurement": "glycan array binding signal (z-score)", "setting": "[16]", "result": -0.454}, {"measurement": "glycan array binding signal (z-score)", "setting": "[17]", "result": 6.46}, {"measurement": "glycan array binding signal (z-score)", "setting": "[18]", "result": -0.313}, {"measurement": "glycan array binding signal (z-score)", "setting": "[19]", "result": 0.006}]}
